{"source": "PubChem BioAssay (EPA / NIEHS)", "key": {"[1]": {"target": "Peroxisome proliferator-activated receptor gamma (Homo sapiens) (UniProt P37231)", "sequence (P37231 whole entry, looked up)": "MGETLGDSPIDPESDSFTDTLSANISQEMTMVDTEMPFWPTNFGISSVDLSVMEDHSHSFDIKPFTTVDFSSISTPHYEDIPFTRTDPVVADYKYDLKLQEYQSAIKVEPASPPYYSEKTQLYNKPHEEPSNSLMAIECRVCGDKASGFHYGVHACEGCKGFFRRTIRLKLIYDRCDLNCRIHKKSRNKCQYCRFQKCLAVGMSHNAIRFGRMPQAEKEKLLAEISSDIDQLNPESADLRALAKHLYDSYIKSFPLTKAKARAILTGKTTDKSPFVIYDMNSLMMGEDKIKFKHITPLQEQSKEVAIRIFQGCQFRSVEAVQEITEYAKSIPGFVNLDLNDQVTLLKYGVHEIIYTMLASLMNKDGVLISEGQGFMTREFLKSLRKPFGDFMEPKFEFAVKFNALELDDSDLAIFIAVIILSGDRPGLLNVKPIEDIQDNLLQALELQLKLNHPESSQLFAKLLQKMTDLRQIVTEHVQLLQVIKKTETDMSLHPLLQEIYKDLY", "assay": "NVS_NR_hPPARg: NovaScreen (NVS) Nuclear Receptor Binding Assay for human Peroxisome Proliferator-activated Receptor gamma (PPARg) (AID 2283370)", "procedure,_shortened": "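Cell-free binding to extracted PPARg protein, read by fluorescence polarization 2 h after dosing; loss of signal relative to DMSO baseline marks displacement. Primary screen in duplicate at 25 uM, actives retested in concentration series.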"}, "[2]": {"target": "human Dopamine Transporter (DAT), SLC6A3 (gene 6531) (UniProt Q01959)", "sequence (Q01959 whole entry, looked up)": "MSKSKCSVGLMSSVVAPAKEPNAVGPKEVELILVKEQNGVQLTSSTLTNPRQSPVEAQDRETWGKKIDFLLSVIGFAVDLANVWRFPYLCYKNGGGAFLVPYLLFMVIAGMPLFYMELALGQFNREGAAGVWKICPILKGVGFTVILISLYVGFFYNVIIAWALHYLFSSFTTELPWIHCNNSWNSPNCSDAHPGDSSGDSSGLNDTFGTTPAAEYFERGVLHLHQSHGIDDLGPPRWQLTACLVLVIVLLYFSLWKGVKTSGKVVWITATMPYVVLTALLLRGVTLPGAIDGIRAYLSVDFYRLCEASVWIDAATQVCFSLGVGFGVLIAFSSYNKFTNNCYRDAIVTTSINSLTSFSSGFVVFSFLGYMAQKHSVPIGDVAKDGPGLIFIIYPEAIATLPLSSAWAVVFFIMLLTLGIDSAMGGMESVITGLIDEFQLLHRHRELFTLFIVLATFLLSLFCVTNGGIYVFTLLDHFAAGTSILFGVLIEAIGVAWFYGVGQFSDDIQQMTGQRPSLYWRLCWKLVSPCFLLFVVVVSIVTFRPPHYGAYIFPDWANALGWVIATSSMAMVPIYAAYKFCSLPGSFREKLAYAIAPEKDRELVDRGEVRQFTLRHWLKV", "assay": "NVS_TR_hDAT: NovaScreen (NVS) Transporter Assay for human Dopamine Transporter (DAT) (AID 2283374);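 further: activity means loss of bound radioligand signal relative to DMSO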", "procedure,_shortened": "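Test chemicals were first screened in duplicate at 25 uM, with actives retested as concentration series. Displacement of a specific radioligand from cell-free human dopamine transporter was measured after 1 h by filtration and scintillation counting.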"}, "[3]": {"target": "human Norepinephrine Transporter (NET), SLC6A2 (gene 6530) (UniProt P23975)", "sequence (P23975 whole entry, looked up)": "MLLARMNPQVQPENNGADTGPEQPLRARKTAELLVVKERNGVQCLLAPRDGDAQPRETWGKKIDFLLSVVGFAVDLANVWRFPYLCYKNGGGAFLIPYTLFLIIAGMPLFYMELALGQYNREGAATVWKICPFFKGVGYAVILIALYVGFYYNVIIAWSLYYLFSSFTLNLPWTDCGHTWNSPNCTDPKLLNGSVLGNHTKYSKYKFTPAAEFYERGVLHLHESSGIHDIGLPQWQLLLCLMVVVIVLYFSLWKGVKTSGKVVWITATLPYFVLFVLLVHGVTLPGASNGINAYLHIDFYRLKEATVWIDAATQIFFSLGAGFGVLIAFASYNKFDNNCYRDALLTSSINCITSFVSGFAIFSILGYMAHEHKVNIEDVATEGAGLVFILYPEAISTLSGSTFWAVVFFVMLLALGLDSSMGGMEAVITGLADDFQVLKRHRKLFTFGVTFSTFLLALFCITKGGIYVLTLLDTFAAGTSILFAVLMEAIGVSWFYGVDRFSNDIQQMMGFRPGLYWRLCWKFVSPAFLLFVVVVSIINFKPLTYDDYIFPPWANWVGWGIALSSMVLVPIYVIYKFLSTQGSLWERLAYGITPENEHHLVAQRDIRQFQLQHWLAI", "assay": "NVS_TR_hNET: NovaScreen (NVS) Transporter Assay for human Norepinephrine Transporter (NET) (AID 2283377)", "procedure,_shortened": "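Scintillation counts of filter-retained radioligand served as the readout, taken 1 h post-dosing in a cell-free CHO-derived system. Test chemicals ran first at 25 uM in duplicate; confirmed hits were retested across concentrations.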"}, "[4]": {"target": "mouse Estrogen Receptor alpha (Era), Esr1 (gene 13982) (UniProt P19785)", "sequence (P19785 whole entry, looked up)": "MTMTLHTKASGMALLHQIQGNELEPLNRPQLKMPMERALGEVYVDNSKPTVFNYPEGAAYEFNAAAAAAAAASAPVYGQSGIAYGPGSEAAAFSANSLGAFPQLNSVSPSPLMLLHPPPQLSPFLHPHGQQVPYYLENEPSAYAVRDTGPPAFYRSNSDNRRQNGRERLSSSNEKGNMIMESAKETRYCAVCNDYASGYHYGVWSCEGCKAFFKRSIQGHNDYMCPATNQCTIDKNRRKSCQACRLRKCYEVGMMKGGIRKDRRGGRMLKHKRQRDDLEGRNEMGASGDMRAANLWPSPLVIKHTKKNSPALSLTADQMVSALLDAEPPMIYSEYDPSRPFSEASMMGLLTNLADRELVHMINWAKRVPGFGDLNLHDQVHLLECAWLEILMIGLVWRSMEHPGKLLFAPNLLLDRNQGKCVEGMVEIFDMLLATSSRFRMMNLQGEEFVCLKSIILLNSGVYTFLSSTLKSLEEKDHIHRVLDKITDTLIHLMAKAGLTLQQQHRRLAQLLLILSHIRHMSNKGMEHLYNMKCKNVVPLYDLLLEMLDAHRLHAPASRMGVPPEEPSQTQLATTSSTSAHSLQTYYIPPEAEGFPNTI", "assay": "NVS_NR_mERa: NovaScreen (NVS) Nuclear Receptor Binding Assay for mouse Estrogen Receptor alpha (Era) (AID 2283378)", "procedure,_shortened": "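Cell-free radioligand binding with extracted mouse Era protein; competitive displacement of radiolabelled ligand, read by filter-based scintillation counting 18 hours after dosing. Loss of signal versus DMSO baseline taken as binding; single screening concentration 25 uM, actives followed in concentration series.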"}, "[5]": {"target": "rat Serotonin Transporter (SERT), Slc6a4 (gene 25553) (UniProt P31652)", "sequence (P31652 whole entry, looked up)": "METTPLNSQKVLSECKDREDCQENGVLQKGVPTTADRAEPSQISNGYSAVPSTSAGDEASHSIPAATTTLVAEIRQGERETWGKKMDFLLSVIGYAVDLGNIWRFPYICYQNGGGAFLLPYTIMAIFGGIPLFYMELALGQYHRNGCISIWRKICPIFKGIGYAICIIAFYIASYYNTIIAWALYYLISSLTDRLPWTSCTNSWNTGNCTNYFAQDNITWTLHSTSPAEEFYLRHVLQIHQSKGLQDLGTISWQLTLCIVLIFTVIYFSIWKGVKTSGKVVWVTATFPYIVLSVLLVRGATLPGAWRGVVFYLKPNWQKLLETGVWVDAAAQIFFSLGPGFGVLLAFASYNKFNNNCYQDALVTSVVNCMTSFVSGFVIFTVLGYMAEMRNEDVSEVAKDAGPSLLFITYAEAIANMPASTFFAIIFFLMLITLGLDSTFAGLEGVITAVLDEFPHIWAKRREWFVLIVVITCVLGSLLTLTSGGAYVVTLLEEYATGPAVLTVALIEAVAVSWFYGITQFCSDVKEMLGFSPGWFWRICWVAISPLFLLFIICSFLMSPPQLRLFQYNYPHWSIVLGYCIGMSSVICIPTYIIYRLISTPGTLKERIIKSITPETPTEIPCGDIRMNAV", "assay": "NVS_TR_rSERT: NovaScreen (NVS) Transporter Assay for rat Serotonin Transporter (SERT) (AID 2283375)", "procedure,_shortened": "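Rat forebrain membranes were incubated with test chemical for 1 hour; radioligand binding to SERT was measured by filter-based scintillation counting. Primary screen ran in duplicate at 25 uM, with actives followed up in concentration series; DMSO served as negative control.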"}, "[6]": {"target": "human Serotonin Transporter (SERT), SLC6A4 (gene 6532) (UniProt P31645)", "sequence (P31645 whole entry, looked up)": "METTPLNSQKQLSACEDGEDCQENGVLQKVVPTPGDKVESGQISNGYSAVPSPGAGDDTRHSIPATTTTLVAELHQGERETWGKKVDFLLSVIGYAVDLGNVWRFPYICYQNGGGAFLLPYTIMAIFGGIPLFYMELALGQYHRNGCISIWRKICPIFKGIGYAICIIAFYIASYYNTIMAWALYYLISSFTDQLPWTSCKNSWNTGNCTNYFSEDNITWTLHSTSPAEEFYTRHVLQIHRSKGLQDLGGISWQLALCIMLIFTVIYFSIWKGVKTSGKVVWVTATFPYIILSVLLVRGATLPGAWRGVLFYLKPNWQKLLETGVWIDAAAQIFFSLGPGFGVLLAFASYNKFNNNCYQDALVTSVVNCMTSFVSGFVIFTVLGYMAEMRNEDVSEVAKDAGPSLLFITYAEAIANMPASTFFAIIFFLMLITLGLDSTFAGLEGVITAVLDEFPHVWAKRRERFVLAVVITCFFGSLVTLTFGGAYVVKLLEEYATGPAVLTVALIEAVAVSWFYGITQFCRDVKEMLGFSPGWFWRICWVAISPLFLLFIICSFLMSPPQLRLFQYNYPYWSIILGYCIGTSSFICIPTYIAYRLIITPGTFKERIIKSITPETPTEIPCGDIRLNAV", "assay": "NVS_TR_hSERT: NovaScreen (NVS) Transporter Assay for human Serotonin Transporter (SERT) (AID 2283372)", "procedure,_shortened": "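Radioligand binding to native SERT in human platelet membranes, read by filter-based scintillation counting 1 h after dosing. Primary screen in duplicate at 25 uM; actives followed up in concentration series; loss of signal versus DMSO baseline.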"}}, "note": "“And” between values parts separate entries of the source, which are not always exact repeats. Equal entries are not always repeated. Records with an inconclusive call do not appear. A structure can be active in one record and inactive in another. The source made the active and inactive calls. How the source made its calls: active means hit-call score of the fitted dose curve at least 0.9, where 1 is the maximum; inconclusive means response in the unintended direction; inactive means score below 0.9."}
{"molecule": "Nc1cccc2c(N)cccc12", "values": [{"measurement": "outcome", "setting": "[1]", "result": "inactive"}, {"measurement": "AC50", "setting": "[2]", "result": "6.65 µM (active)"}, {"measurement": "AC50", "setting": "[3]", "result": "14.3 µM (active)"}]}
{"molecule": "CC1=C(/C=C/C(C)=C/C=C/C(C)=C/C(=O)O)C(C)(C)CCC1", "values": [{"measurement": "outcome", "setting": "[1]", "result": "inactive"}, {"measurement": "AC50", "setting": "[2]", "result": "6.66 µM (active)"}]}
{"molecule": "CN1CCN(c2ccccc2/C=C2\\SCCN(c3ccc(Cl)c(Cl)c3)C2=O)CC1", "values": [{"measurement": "outcome", "setting": "[1]", "result": "inactive"}]}
{"molecule": "C[C@@H]1C[C@H]2[C@@H]3CCC4=CC(=O)C=C[C@]4(C)[C@@]3(F)[C@@H](O)C[C@]2(C)[C@@]1(O)C(=O)COP(=O)(O)O", "values": [{"measurement": "outcome", "setting": "[4]", "result": "inactive"}]}
{"molecule": "CC(C)CCCCCCOC(=O)CCCCC(=O)OCCCCCCC(C)C", "values": [{"measurement": "outcome", "setting": "[2]", "result": "inactive"}]}
{"molecule": "C=C(C)C(=O)OCCC(F)(F)C(F)(F)C(F)(F)C(F)(F)C(F)(F)C(F)(F)F", "values": [{"measurement": "outcome", "setting": "[4]", "result": "inactive"}]}
{"molecule": "CCc1nn(C2CCCCC2)c2cc(C3(C#N)CCC(C(=O)O)CC3)ccc12", "note": "(stereo unspecified)", "values": [{"measurement": "outcome", "setting": "[1]", "result": "inactive"}, {"measurement": "outcome", "setting": "[4]", "result": "inactive"}]}
{"molecule": "C#C[C@]1(O)CC[C@H]2[C@@H]3CCC4=CC(=O)CC[C@@H]4[C@H]3CC[C@@]21C", "values": [{"measurement": "outcome", "setting": "[1]", "result": "inactive"}]}
{"molecule": "CCCCCCCCCCCCN1CCCC1=O", "values": [{"measurement": "outcome", "setting": "[4]", "result": "inactive"}]}
{"molecule": "O=C(O)c1ccccc1C(c1ccc(O)cc1)c1ccc(O)cc1", "values": [{"measurement": "outcome", "setting": "[1]", "result": "inactive"}, {"measurement": "AC50", "setting": "[4]", "result": "7.92 µM (active) and 7.1 µM (active)"}, {"measurement": "outcome", "setting": "[4]", "result": "inactive"}]}
{"molecule": "CCCCCCCC(=O)O", "values": [{"measurement": "outcome", "setting": "[2]", "result": "inactive"}, {"measurement": "outcome", "setting": "[5]", "result": "inactive"}]}
{"molecule": "O=c1c(-c2ccc(O)cc2)coc2cc(O)ccc12", "values": [{"measurement": "outcome", "setting": "[1]", "result": "inactive"}, {"measurement": "AC50", "setting": "[4]", "result": "421 nM (active) [middle of 4 runs]"}]}
{"molecule": "CCCCCCCCOC(=O)CCCCCCCCC(=O)OCCCCCCCC", "values": [{"measurement": "outcome", "setting": "[6]", "result": "inactive"}]}
